# PubChem BioAssay (EPA / NIEHS)
# Results filed as inconclusive are left out. Calls of active or inactive are those of the source. How the source made its calls, unless noted: active means hit-call score of the fitted dose curve at least 0.9, where 1 is the maximum; inactive means score below 0.9.
# Tests used:
# [1] = ATG_CRE_CIS: Attagene CIS-FACTORIAL HepG2 Assay for human cAMP Responsive Element (CRE) binding protein 3 (AID 2282926); conditions: HepG2 CRE cis-reporter, Attagene multiplexed mRNA; actives raise or lower the signal
# How it was run: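 HepG2 cells transiently transfected with a multiplexed reporter library (CRE-driven unit among them) were dosed for 24 h. Reporter mRNA was quantified by RT-PCR, fluorescent labelling, HpaI digestion and capillary electrophoresis, with bidirectional fitting against DMSO baseline.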
# [2] = biological target: CCAAT/enhancer-binding protein beta (Homo sapiens) (UniProt P17676); test: ATG_C_EBP_CIS: Attagene CIS-FACTORIAL HepG2 Assay for human CCAAT/Enhancer Binding Protein (C/EBP) beta (AID 2282927); conditions: HepG2 Attagene cis-factorial transcription factor reporter; actives raise or lower the signal
# Sequence of CCAAT/enhancer-binding protein beta (Homo sapiens) (P17676 whole entry, looked up): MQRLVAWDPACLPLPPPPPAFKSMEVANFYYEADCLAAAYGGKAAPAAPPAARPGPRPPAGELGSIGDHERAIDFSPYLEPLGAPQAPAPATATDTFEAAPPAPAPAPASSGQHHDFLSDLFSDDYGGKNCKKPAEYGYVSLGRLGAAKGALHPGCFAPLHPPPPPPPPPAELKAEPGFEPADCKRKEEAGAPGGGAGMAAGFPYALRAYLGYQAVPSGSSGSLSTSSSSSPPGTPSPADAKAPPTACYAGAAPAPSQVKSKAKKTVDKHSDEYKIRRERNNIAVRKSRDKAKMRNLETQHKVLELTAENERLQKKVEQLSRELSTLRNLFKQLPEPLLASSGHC
# How it was run: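 HepG2, transient MRTU transfection, 24 h treatment. RT-PCR plus CE fluorescence; DMSO negative control, bidirectional fit.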
# [3] = ATG_CMV_CIS: Attagene CIS-FACTORIAL HepG2 Assay for human CMV (Internal Marker) (AID 2282928); conditions: HepG2 CMV promoter reporter, transcription factor profiling; actives raise or lower the signal;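 further: endpoint acts as a background internal control marker rather than a target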
# How it was run: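 After transient transfection of HepG2 with reporter transcription units driven by cis-regulatory promoters, cells receive test chemical for 24 h. Labeled reporter amplicons, digested with HpaI, are sized and quantified by capillary electrophoresis against DMSO.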
# [4] = ATG_DR4_LXR_CIS: Attagene CIS-FACTORIAL HepG2 Assay for human Liver X Receptor (LXR), DR4 submotif (AID 2282929); conditions: HepG2 Attagene DR4 cis-reporter, mRNA transcription; actives raise or lower the signal
# How it was run: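 Fluorescence intensity of labelled reporter cDNA fragments, separated by capillary electrophoresis, gives the signal. HepG2 cells bearing cis-regulated reporter constructs were treated 24 h; activity fitted bidirectionally relative to DMSO negative control.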
# [5] = ATG_AP_2_CIS: Attagene CIS-FACTORIAL HepG2 Assay for human Activator Protein 2 (AP-2) (AID 2282932); conditions: HepG2 AP-2 cis-reporter, Attagene transcription factor profiling; actives raise or lower the signal
# How it was run: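 Multiplexed mRNA reporter assay in HepG2: cis-regulated units report endogenous factor activity after 24 h treatment. Fluorescence from capillary electrophoresis of RT-PCR products gives the signal, with DMSO as baseline.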
# [6] = ATG_E_Box_CIS: Attagene CIS-FACTORIAL HepG2 Assay for human Enhancer Box (E-box) (AID 2282936); conditions: HepG2 E-box cis-reporter transcription, actives raise or lower the signal
# How it was run: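 First, HepG2 cells receive multiple cis-regulated reporter constructs by transient transfection. Next, chemicals are applied for 24 h. Finally, reporter mRNA is quantified via RT-PCR and capillary electrophoresis, with DMSO as baseline.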
# [7] = ATG_EGR_CIS: Attagene CIS-FACTORIAL HepG2 Assay for human Early Growth Response 1 (EGR1) (AID 2282938); conditions: HepG2 Attagene CIS-FACTORIAL EGR reporter mRNA; actives raise or lower the signal
# How it was run: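 Activity is taken as induction or loss of reporter mRNA versus DMSO, fitted bidirectionally. Transcripts from cis-regulated reporter units in transiently transfected HepG2 were measured after 24 h by RT-PCR with capillary electrophoresis.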
# [8] = ATG_M_19_CIS: Attagene CIS-FACTORIAL HepG2 Assay for M19 Transcription Factor (Internal Marker) (AID 2282939); conditions: HepG2 Attagene CIS-FACTORIAL M19 internal marker reporter; actives raise or lower the signal
# How it was run: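 Following a 24 h exposure, RNA from transfected HepG2 cells was reverse-transcribed, PCR-amplified with reporter-specific primers, end-labelled with 6-FAM and HpaI-digested before capillary separation. Values represent gain or loss versus DMSO.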
# [9] = ATG_Ets_CIS: Attagene CIS-FACTORIAL HepG2 Assay for human Erythroblast Transformation Specific (ETS) (AID 2282941); conditions: HepG2 ETS cis-reporter transcription, actives raise or lower the signal
# How it was run: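 Human HepG2 hepatoma cells were transiently transfected with promoter-driven reporter constructs and treated for 24 hours. Reporter transcripts were quantified by RT-PCR with fluorescent primer extension; bidirectional curve fitting used DMSO as reference.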
# [10] = biological target: Hepatocyte nuclear factor 3-beta (Homo sapiens) (UniProt Q9Y261); test: ATG_FoxA2_CIS: Attagene CIS-FACTORIAL HepG2 Assay for human Forkhead box A2 (FOXA2) (AID 2282942); conditions: HepG2 cis-reporter transcription factor activity, 24 h; actives raise or lower the signal
# Sequence of Hepatocyte nuclear factor 3-beta (Homo sapiens) (Q9Y261 whole entry, looked up): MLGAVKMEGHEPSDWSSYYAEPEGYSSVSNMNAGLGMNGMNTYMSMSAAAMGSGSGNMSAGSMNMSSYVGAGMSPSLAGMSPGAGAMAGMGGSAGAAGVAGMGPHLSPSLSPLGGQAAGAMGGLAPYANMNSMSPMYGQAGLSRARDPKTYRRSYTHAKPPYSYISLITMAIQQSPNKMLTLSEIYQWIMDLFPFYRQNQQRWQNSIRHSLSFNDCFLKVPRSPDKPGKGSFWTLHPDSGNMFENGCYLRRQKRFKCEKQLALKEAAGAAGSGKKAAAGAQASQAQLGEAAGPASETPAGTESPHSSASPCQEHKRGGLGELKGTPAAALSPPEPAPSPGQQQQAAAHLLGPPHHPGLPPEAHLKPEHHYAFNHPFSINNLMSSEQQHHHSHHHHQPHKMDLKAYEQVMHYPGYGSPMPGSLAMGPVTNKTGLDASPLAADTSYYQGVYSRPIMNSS
# How it was run: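 Reporter transcript induction is measured by fluorescence after capillary electrophoresis of RT-PCR products from HepG2 cells exposed 24 h. Cis-regulated reporter units report endogenous factor activity; curves fitted both directions against DMSO.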
# [11] = ATG_FoxO_CIS: Attagene CIS-FACTORIAL HepG2 Assay for human Forkhead box O (FoxO) (AID 2282943); conditions: HepG2 Attagene cis-reporter, FoxO element, mRNA; actives raise or lower the signal
# How it was run: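 Transfected HepG2 reporter cells exposed to test chemical for 24 h; reporter RNA measured by reverse transcription, PCR and fluorescent capillary electrophoresis; curves fitted for increases and decreases against DMSO.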
# [12] = ATG_GATA_CIS: Attagene CIS-FACTORIAL HepG2 Assay for human GATA Binding Protein (AID 2282944); conditions: HepG2 GATA cis-element reporter, Attagene multiplex mRNA; actives raise or lower the signal
# How it was run: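 DMSO serves as negative control and baseline for bidirectional fitting of reporter mRNA changes. HepG2 cells bearing transiently transfected cis-promoter reporters were exposed 24 h; transcripts detected via RT-PCR and capillary electrophoresis.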
# [13] = ATG_M_32_CIS: Attagene CIS-FACTORIAL HepG2 Assay for M32 Transcription Factor (Internal Marker) (AID 2282949); conditions: HepG2 Attagene cis-factorial M32 reporter, mRNA; actives raise or lower the signal;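 further: background control marker of the multiplexed CIS panel rather than a real target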
# How it was run: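 Internal background marker read-out: RT-PCR/capillary electrophoresis fluorescence of reporter transcripts from transiently transfected HepG2 cells after 24 h chemical exposure. Activity fitted bidirectionally relative to DMSO negative control.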
# [14] = ATG_M_06_CIS: Attagene CIS-FACTORIAL HepG2 Assay for M06 Transcription Factor (Internal Marker) (AID 2282950); conditions: HepG2 Attagene CIS-FACTORIAL M06 internal marker reporter; actives raise or lower the signal
# How it was run: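 Fluorescence-labelled RT-PCR products from cis-promoter reporter units, cut with HpaI and resolved by capillary electrophoresis, give the signal. Cells are human HepG2, dosed for 24 h. Serves as background control, fitted relative to DMSO.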
# [15] = ATG_PXRE_CIS: Attagene CIS-FACTORIAL HepG2 Assay for human Pregnane X Receptor Element (PXRE) (AID 2282957); conditions: HepG2 Attagene CIS-FACTORIAL PXRE reporter, mRNA; actives raise or lower the signal
# How it was run: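 HepG2 cells transiently transfected with cis-regulated multiple reporter transcription units; endogenous factor activity measured as reporter mRNA 24 h after dosing. RT-PCR, fluorescent primer extension, HpaI digestion, capillary electrophoresis; bidirectional fit versus DMSO baseline.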
# [16] = ATG_Sox_CIS: Attagene CIS-FACTORIAL HepG2 Assay for human SRY-box transcription factor (SOX) (AID 2282960); conditions: HepG2 Attagene cis-factorial SOX reporter, mRNA; actives raise or lower the signal
# How it was run: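 Measures mRNA induction of a SOX1-associated reporter in HepG2 after 24 h dosing. Fluorescently labelled RT-PCR fragments are separated by capillary electrophoresis, and gain or loss relative to DMSO control is fitted.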
# [17] = biological target: Transcription factor Sp1 (Homo sapiens) (UniProt P08047); test: ATG_Sp1_CIS: Attagene CIS-FACTORIAL HepG2 Assay for human Specificity Protein 1 (Sp1) (AID 2282961); conditions: HepG2 Sp1 cis-reporter transcription, actives raise or lower the signal
# Sequence of Transcription factor Sp1 (Homo sapiens) (P08047 whole entry, looked up): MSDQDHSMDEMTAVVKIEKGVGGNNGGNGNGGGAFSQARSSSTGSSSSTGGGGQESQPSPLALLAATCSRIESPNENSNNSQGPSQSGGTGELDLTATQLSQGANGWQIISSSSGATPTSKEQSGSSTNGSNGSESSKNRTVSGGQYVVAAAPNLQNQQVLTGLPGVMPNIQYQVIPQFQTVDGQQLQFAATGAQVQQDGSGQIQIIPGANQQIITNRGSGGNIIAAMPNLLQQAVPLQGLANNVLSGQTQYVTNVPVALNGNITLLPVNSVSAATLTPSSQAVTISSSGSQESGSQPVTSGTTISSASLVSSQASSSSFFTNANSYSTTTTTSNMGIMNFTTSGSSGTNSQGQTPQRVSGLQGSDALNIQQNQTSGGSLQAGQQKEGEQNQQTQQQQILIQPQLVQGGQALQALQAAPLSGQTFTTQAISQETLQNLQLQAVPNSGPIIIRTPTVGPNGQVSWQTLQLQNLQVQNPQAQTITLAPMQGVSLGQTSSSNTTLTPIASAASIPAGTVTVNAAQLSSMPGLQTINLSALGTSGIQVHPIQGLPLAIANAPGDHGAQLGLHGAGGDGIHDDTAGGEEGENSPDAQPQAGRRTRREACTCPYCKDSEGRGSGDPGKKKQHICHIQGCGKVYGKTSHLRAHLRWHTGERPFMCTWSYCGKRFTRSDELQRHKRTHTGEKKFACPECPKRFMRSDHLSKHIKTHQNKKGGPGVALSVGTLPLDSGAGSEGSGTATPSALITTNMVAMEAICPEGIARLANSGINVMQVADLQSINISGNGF
# How it was run: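 Cells: HepG2, transiently transfected with cis-regulated multiplexed reporters. Exposure: 24 h. Detection: reporter transcripts amplified, fluorescently labeled, restriction-digested and sized by capillary electrophoresis. Analysis: bidirectional fit relative to DMSO.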
# [18] = ATG_SREBP_CIS: Attagene CIS-FACTORIAL HepG2 Assay for human Sterol Regulatory Element Binding (SREBP) (AID 2282962); conditions: HepG2 Attagene cis-factorial SREBP reporter, mRNA; actives raise or lower the signal
# How it was run: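 mRNA induction of transfected cis-promoter reporters in HepG2 cells, 24 h post-dose. Detection: RT-PCR with 6-FAM-labelled products, HpaI digest, capillary electrophoresis. DMSO served as negative control and baseline.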
# [19] = biological target: Signal transducer and activator of transcription 3 (Homo sapiens) (UniProt P40763); test: ATG_STAT3_CIS: Attagene CIS-FACTORIAL HepG2 Assay for human Signal Transducer and Activator of Transcription 3 (STAT3) (AID 2282963); conditions: HepG2, Attagene cis-factorial STAT3 reporter transcription; actives raise or lower the signal
# Sequence of Signal transducer and activator of transcription 3 (Homo sapiens) (P40763 whole entry, looked up): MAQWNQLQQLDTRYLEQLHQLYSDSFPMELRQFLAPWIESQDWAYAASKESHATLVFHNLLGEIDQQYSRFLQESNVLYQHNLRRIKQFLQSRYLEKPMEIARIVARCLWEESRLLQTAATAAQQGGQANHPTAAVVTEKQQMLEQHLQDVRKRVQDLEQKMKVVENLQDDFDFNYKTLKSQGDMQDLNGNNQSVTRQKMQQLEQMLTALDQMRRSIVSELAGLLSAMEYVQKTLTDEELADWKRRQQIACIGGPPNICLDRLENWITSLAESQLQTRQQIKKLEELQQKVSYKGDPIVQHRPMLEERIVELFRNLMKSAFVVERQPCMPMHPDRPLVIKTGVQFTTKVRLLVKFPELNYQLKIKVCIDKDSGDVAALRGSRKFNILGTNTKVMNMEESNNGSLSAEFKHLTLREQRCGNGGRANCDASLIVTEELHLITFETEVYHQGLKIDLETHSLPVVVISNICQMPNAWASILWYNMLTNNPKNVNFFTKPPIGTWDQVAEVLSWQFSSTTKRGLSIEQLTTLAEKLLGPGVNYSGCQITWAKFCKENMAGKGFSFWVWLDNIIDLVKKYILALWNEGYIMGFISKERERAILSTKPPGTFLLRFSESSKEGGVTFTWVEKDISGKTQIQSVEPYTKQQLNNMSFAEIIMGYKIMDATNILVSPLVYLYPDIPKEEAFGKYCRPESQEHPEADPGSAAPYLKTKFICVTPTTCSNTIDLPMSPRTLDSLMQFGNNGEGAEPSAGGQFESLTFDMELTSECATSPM
# How it was run: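 Values derive from bidirectional fits relative to DMSO of reporter mRNA levels, measured by RT-PCR with capillary electrophoresis, in HepG2 cells carrying transiently transfected cis-regulated reporter units and exposed 24 h.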
# [20] = biological target: Androgen receptor (Homo sapiens) (UniProt P10275); test: ATG_AR_TRANS: Attagene TRANS-FACTORIAL HepG2 Assay for human Androgen Receptor (AR) (AID 2282973; active means hit-call score of the fitted dose curve at least 0.9, where 1 is the maximum); conditions: HepG2 Attagene TRANS-FACTORIAL AR reporter transcription
# Sequence of Androgen receptor (Homo sapiens) (P10275 whole entry, looked up, the tested form may be a part): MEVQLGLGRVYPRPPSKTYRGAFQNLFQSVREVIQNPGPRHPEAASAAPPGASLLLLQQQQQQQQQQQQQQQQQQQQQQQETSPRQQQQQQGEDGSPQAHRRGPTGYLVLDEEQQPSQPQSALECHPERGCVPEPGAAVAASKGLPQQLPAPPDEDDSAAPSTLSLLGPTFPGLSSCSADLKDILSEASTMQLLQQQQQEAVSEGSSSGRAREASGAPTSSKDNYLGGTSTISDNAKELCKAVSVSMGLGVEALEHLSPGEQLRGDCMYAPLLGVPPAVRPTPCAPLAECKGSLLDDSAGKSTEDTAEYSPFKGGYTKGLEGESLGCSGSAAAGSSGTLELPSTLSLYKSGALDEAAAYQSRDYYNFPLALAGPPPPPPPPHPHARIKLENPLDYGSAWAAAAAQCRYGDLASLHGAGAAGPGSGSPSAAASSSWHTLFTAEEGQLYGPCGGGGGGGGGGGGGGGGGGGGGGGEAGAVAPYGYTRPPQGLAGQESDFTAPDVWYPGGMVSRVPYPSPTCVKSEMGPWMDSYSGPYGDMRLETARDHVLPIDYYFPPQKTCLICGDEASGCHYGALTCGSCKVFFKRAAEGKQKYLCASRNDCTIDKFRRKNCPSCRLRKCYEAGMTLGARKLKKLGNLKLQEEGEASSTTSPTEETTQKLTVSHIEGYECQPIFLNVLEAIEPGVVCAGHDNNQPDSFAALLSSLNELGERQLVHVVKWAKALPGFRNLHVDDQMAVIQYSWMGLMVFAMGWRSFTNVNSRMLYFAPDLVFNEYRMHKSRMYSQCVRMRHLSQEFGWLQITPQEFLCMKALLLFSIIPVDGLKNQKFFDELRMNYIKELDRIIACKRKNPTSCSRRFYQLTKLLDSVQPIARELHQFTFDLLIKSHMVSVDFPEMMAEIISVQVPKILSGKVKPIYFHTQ
# How it was run: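 HepG2 cells transiently transfected with multiplexed GAL4-UAS reporter units and chimeric NR-Gal4 fusion; 24 h compound exposure. Reporter mRNA measured by RT-PCR, 6-FAM labelling, HpaI digestion and capillary electrophoresis; gain-of-signal fitted relative to DMSO baseline.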
smiles,measurement,setting,value
c1cc(OCC2CO2)ccc1Cc1ccc(OCC2CO2)cc1 (stereo unspecified),AC50,[1],19.6 µM (active)
same,outcome,[2],inactive
same,AC50,[3],49.6 µM (active)
same,AC50,[4],48.3 µM (active)
same,AC50,[5],57.9 µM (active)
same,AC50,[6],53.2 µM (active)
same,AC50,[7],33.4 µM (active)
same,outcome,[8],inactive
same,outcome,[9],inactive
same,outcome,[10],inactive
same,outcome,[11],inactive
same,outcome,[12],inactive
same,outcome,[13],inactive
same,outcome,[14],inactive
same,AC50,[15],8.22 µM (active)
same,AC50,[16],33.4 µM (active)
same,AC50,[17],37.6 µM (active)
same,AC50,[18],33.4 µM (active)
same,AC50,[19],54.8 µM (active)
O=C1C(Cl)=C(Cl)C(=O)C(Cl)=C1Cl,outcome,[1],inactive
same,outcome,[2],inactive
same,outcome,[3],inactive
same,AC50,[4],66.9 µM (active)
same,outcome,[5],inactive
same,AC50,[6],58.4 µM (active)
same,AC50,[7],137 µM (active)
same,outcome,[8],inactive
same,outcome,[9],inactive
same,outcome,[10],inactive
same,outcome,[11],inactive
same,outcome,[12],inactive
same,outcome,[13],inactive
same,outcome,[14],inactive
same,outcome,[15],inactive
same,outcome,[16],inactive
same,outcome,[17],inactive
same,outcome,[18],inactive
same,outcome,[19],inactive
same,outcome,[20],inactive
CC(O)CN(CC(C)O)CC(C)O (stereo unspecified),outcome,[1],inactive
same,outcome,[2],inactive
same,outcome,[3],inactive
same,outcome,[4],inactive
same,outcome,[5],inactive
same,outcome,[6],inactive
same,outcome,[7],inactive
same,outcome,[8],inactive
same,outcome,[9],inactive
same,outcome,[10],inactive
same,outcome,[11],inactive
same,outcome,[12],inactive
same,outcome,[13],inactive
same,outcome,[14],inactive
same,outcome,[15],inactive
same,outcome,[16],inactive
same,outcome,[17],inactive
same,outcome,[18],inactive
same,outcome,[19],inactive
CC1CCC(=O)O1 (stereo unspecified),outcome,[1],inactive
same,outcome,[2],inactive
same,outcome,[3],inactive
same,outcome,[4],inactive
same,outcome,[5],inactive
same,outcome,[6],inactive
same,outcome,[7],inactive
same,outcome,[8],inactive
same,outcome,[9],inactive
same,outcome,[10],inactive
same,outcome,[11],inactive
same,outcome,[12],inactive
same,outcome,[13],inactive
same,outcome,[14],inactive
same,outcome,[15],inactive
same,outcome,[16],inactive
same,outcome,[17],inactive
same,outcome,[18],inactive
same,outcome,[19],inactive
C=C(Cl)CCl,outcome,[1],inactive
same,outcome,[2],inactive
same,outcome,[3],inactive
same,outcome,[4],inactive
same,outcome,[5],inactive
same,outcome,[6],inactive
same,outcome,[7],inactive
same,outcome,[8],inactive
same,outcome,[9],inactive
same,outcome,[10],inactive
same,outcome,[11],inactive
same,outcome,[12],inactive
same,outcome,[13],inactive
same,outcome,[14],inactive
same,AC50,[15],52 µM (active)
same,outcome,[16],inactive
same,outcome,[17],inactive
same,outcome,[18],inactive
same,outcome,[19],inactive
